Results on 84 molecules are retold here after article PMC4336329 (PLoS ONE, 2015).

SMILES strings stand for the structures. The whole screen tested about 310,000 compounds, of which about 14,000 (4.5%) showed an effect of 50% or more. The effect is printed as a negative number. The sample holds strong results, similar compounds and a random draw of the others, so the mix is not that of the screen.
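Further: peak tail current of the secondary pulse compared with the same well before compound.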

human ether-à-go-go-related gene (hERG) potassium channel, sequence (Q12809 whole entry, looked up): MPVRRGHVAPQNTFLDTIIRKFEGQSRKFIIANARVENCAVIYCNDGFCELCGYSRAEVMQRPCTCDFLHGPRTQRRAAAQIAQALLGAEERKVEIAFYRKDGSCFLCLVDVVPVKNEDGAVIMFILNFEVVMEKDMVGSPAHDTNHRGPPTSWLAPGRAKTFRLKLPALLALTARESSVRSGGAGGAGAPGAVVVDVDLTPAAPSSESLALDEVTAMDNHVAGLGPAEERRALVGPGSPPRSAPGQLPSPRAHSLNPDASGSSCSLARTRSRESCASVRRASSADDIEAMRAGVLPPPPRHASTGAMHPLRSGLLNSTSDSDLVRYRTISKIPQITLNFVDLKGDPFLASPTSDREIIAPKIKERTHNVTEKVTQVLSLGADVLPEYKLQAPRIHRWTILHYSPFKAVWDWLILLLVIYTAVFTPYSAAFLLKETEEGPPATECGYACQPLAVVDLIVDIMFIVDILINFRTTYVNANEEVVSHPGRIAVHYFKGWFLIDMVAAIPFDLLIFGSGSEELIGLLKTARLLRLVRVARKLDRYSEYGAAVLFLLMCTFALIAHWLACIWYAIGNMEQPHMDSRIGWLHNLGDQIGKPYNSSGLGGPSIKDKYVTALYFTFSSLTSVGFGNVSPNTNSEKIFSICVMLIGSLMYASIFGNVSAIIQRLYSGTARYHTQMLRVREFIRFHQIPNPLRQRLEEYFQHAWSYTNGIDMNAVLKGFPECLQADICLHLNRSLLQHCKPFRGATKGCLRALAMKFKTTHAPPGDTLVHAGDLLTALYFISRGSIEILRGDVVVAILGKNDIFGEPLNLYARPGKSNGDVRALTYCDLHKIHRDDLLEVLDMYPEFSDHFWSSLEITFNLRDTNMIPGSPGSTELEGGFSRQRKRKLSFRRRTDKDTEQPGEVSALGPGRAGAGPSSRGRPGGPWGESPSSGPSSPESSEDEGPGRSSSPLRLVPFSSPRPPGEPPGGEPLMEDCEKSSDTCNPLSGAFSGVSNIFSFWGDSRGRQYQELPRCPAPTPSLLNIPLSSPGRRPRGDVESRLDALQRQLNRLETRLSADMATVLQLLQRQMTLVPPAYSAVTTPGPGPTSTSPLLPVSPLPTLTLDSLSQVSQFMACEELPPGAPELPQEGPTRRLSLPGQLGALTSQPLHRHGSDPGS

The experiment addresses human ether-à-go-go-related gene (hERG) potassium channel (human, UniProt Q12809). The experiment in a line: primary screen, population patch clamp on CHO cells stably expressing hERG; higher = less effect of the substance.
With `CCOc1ccc(C2C(C#N)=C(N)SC(N)=C2C#N)cc1OCC`, the “hERG current change (%, negative = inhibition) at 10uM” value was 13.5%.

As to `O=C(Cc1cccs1)N1CCN(c2ccc(F)cc2)CC1`, the “hERG current change (%, negative = inhibition) at 10uM” value is listed as -4.82%. `O=C(CN(Cc1ccccc1)C(=O)c1csnn1)NCCc1ccccc1`: the “hERG current change (%, negative = inhibition) at 10uM” value is on record as -18.9%. The result for `COc1ccccc1/C=C/C(=O)NC(=S)N(C)C1CCCCC1` reads 1.35%; that for `O=C(/C=C/c1cccc([N+](=O)[O-])c1)NCCc1ccc(F)cc1`, -21.8%.

As to `O=c1[nH]c(C2CCCN(S(=O)(=O)c3ccccc3)C2)nc2c1nnn2Cc1ccc(OC(F)(F)F)cc1` (stereo not drawn), the “hERG current change (%, negative = inhibition) at 10uM” value is 26.6%.

With `CCC(C)[C@H](NC(=O)NCc1ccc(OC)c(OC)c1)C(=O)O` (stereo partly drawn), the “hERG current change (%, negative = inhibition) at 10uM” value was 7.82%.

On to `Cc1ccc2cc(CCNC(=O)c3cccc([N+](=O)[O-])c3)c(=O)[nH]c2c1`, for which the “hERG current change (%, negative = inhibition) at 10uM” value was determined as -20.2%. To `CCN(CC(=O)NCc1cccs1)C(=O)c1ccccc1F` belongs 9.12%; to `CC1(C)CC(=O)C=C(Nc2cccc(F)c2)C1`, 17%. `CN(C)CCNC(C(=O)Nc1cccc(S(=O)(=O)N2CCOCC2)c1)c1ccccc1` (stereo not drawn): the “hERG current change (%, negative = inhibition) at 10uM” value is reported as -70.3%.

Regarding `O=[N+]([O-])c1ccc(Oc2ccc(-c3cnc4ccccc4n3)cc2[N+](=O)[O-])cc1`, the “hERG current change (%, negative = inhibition) at 10uM” value is listed as 6.13%. To `CCOC(=O)CC(=O)CSc1nc(-c2cccnc2)ccc1C#N` belongs 17.5%; to `Nc1nnnn1CC(=O)OCc1cccc(Br)c1`, -13.8%. To `O=C(NCCCN1CCOCC1)NC12CC3CC(CC(C3)C1)C2` belongs 1.72%; to `COc1ccc(CN2CCN(C(C)C(=O)N(C)Cc3cccc(F)c3)CC2)cc1OC.O=C(O)C(=O)O` (stereo not drawn), -61%; to `Cc1cc(Cl)ccc1OCC(=O)NNC(=O)C1CSC2(C)CCC(=O)N12` (stereo not drawn), -18.5%. On to `CC(C)(Oc1ccc(Cl)cc1)C(=O)N(Cc1ccccc1)c1ccccn1`, for which the “hERG current change (%, negative = inhibition) at 10uM” value was found to be -7.15%. For `O=C(NNC(=S)NCc1ccccc1)c1ccc2c(c1)OCO2`, the “hERG current change (%, negative = inhibition) at 10uM” value is reported as 8.77%. With `COc1ccc(CCNS(=O)(=O)c2cc(/C=C/C(=O)O)ccc2C)cc1OC`, the “hERG current change (%, negative = inhibition) at 10uM” value was 8.58%. Turning to `CCN(CC(=O)NCCc1ccc(S(N)(=O)=O)cc1)Cc1nc2cc(OC)c(OC)cc2c(=O)[nH]1`, the “hERG current change (%, negative = inhibition) at 10uM” value is listed as 0.804%. On to `CCOC(=O)c1cc2c(=O)n3ccccc3nc2n(Cc2ccco2)c1=NC(=O)c1ccccc1OC`, for which the “hERG current change (%, negative = inhibition) at 10uM” value is on record as -68.9%. To `S=C(NCc1ccccc1)NCc1cccc(CNC(=S)NCc2ccccc2)c1` belongs 21.7%; to `CC(C(=O)Nc1cccc(Br)c1)c1ccc([N+](=O)[O-])cc1` (stereo not drawn), -47.3%. The result for `CCN(CC)CCCN(Cc1cc2cc3c(cc2[nH]c1=O)OCCO3)C(=O)Nc1ccc(F)cc1` reads -61.6%; that for `Cc1ccc(NC(=O)CSc2ccc(-c3ccco3)nn2)c(C)c1`, -24.4%; that for `Cc1ccc(S(=O)(=O)N2CCCCC2)cc1NC(=O)Cn1ccc(C(F)(F)F)n1`, -8.63%. The result for `CCNC(=O)c1ccc2c(c1)C1C3CCC(C3)C1C(c1ccccc1)N2` (stereo not drawn) reads -5.8%; that for `CCCC(=O)N1CCN(Cc2nc3cc([N+](=O)[O-])ccc3n2C)CC1`, -36.8%. Regarding `COc1ccc(-n2ncc3c(N4CCc5ccccc54)ncnc32)cc1`, the “hERG current change (%, negative = inhibition) at 10uM” value is 0.927%. `CC(=O)C(=Nc1cccc(Cl)c1)NNc1ccccc1C`: the “hERG current change (%, negative = inhibition) at 10uM” value is listed as 8.82%. To `CCN(CC(=O)NCc1ccc(F)cc1)C(=O)c1ccc(COc2ccccc2)cc1` belongs -47.9%; to `COCCN(C(=O)COC(=O)c1cnc(C)cn1)c1c(N)n(Cc2ccccc2)c(=O)[nH]c1=O`, -4.85%.

Regarding `COc1ccc(C(=O)N/N=C\C(C)=C\c2ccccc2)cc1OC`, the “hERG current change (%, negative = inhibition) at 10uM” value is on record as -61.4%.

With `Cc1cc(C)c(/C=C(\C#N)S(=O)(=O)c2ccccc2)[nH]1`, the “hERG current change (%, negative = inhibition) at 10uM” value is 11%. To `COc1ccc(NC(=S)N(CCO)Cc2ccccc2)cc1` belongs 2.34%; to `CCOc1ccccc1NC(=O)C(NCC1CCCCC1)c1ccccc1` (stereo not drawn), 16.9%. As to `CCOc1cccc(-c2nn3c(-c4ccco4)nnc3s2)c1`, the “hERG current change (%, negative = inhibition) at 10uM” value is on record as -49.4%.

For `CCc1ccccc1Nc1nc(N)nc(COC(=O)CCS(=O)(=O)c2ccccc2)n1`, the “hERG current change (%, negative = inhibition) at 10uM” value was -10.5%. Regarding `COc1cc(OC)cc(C(=O)NNC(=O)CCOc2ccccc2OC)c1`, the “hERG current change (%, negative = inhibition) at 10uM” value is recorded as 7.89%. On to `c1ccc(-n2nnc3cnccc32)cc1`, for which the “hERG current change (%, negative = inhibition) at 10uM” value is recorded as 12%. As to `CCOC(=O)C1CCCN(C(=O)c2cc(-c3ccccc3)nc3ccccc23)C1` (stereo not drawn), the “hERG current change (%, negative = inhibition) at 10uM” value is -9.9%. On to `CC(C)Oc1cccc(C(=O)C2CCCN(C(=O)c3cc(C4CC4)[nH]n3)C2)c1` (stereo not drawn), for which the “hERG current change (%, negative = inhibition) at 10uM” value came to -19.9%. To `Cc1ccc(C(=O)OCC(=O)c2ccc(S(=O)(=O)N3CCCCC3)cc2)o1` belongs -20.3%; to `Cc1cc(C)nc(N2CCN(C(=O)CCC(=O)Nc3nnc(CC(C)C)s3)CC2)n1`, -6.7%; to `COc1ccc(S(=O)(=O)N2CCCCCC2)cc1C(=O)N(C)Cc1ccc(C)cc1`, -40.3%. To `Br.CC(C)CC1CC(C)(c2csc(NNC(=O)c3ccccc3)n2)OC1=O` (stereo not drawn) belongs -74.5%; to `O=C(Nc1ccc(N2CCOCC2)c(Cl)c1)c1cc(F)c(F)cc1Cl`, -20.9%. On to `CCN1CC2([N+](=O)[O-])CC=C(Cl)C([N+](=O)[O-])(C1)C2` (stereo not drawn), for which the “hERG current change (%, negative = inhibition) at 10uM” value came out at 13.9%. Turning to `O=C(N/N=C/c1cccc2ccccc12)c1cccs1`, the “hERG current change (%, negative = inhibition) at 10uM” value is 20.7%. To `CCNC(=O)c1ccc(N(C)S(=O)(=O)c2cccs2)cc1` belongs 26.5%.

On to `O=C(CCc1nnc(CCCCc2ccccc2)o1)N1CCN(CCO)CC1`, for which the “hERG current change (%, negative = inhibition) at 10uM” value was -0.0459%.

Consider `CCCc1ccc(OCc2ccc(C(=O)N3CCN(c4ccccn4)CC3)o2)c(OC)c1`, for which the “hERG current change (%, negative = inhibition) at 10uM” value is reported as -56.5%. For `COc1ccc(OCCNC(=O)/C=C/c2ccc([N+](=O)[O-])cc2)cc1`, the “hERG current change (%, negative = inhibition) at 10uM” value was -64.7%. Regarding `CC1(c2ccccc2)NC(=O)N(CC(=O)Nc2nc(-c3ccccn3)cs2)C1=O` (stereo not drawn), the “hERG current change (%, negative = inhibition) at 10uM” value was 0.219%. In the case of `CN(C)CCCNCC(=O)NN(c1ccccc1)c1ccccc1.O=C(O)C(=O)O`, the “hERG current change (%, negative = inhibition) at 10uM” value was determined as -17.4%. To `CC(=O)c1ccc(NCC(=O)N2CCN(S(=O)(=O)c3ccccc3)CC2)cc1` belongs -5.61%; to `CCn1c(SCC(=O)Nc2ccc(F)cc2)nnc1C1CC1`, -0.652%. The result for `Cc1ccc(OCC(=O)Nc2oc(-c3ccccc3)c(-c3ccccc3)c2C#N)cc1` reads 17.7%. The result for `O=c1c2ccccc2nc2c3ccccc3c(NCCN3CCOCC3)nn12` reads -72.2%; that for `CC(C)OCCCNc1ncnc2c1nc1n2CCCC1`, -72.6%. Regarding `CC1CCCN(CCCCOc2cccc(Br)c2)C1.O=C(O)C(=O)O` (stereo not drawn), the “hERG current change (%, negative = inhibition) at 10uM” value is on record as -69%. To `CC(C)Oc1ccccc1-c1cc(C(=O)N/N=C/c2cccnc2)c2ccccc2n1` belongs -51.1%; to `COc1ccccc1CCNC(=O)C(=O)NCC1OCCN1S(=O)(=O)c1ccc(Br)cc1` (stereo not drawn), -25.6%; to `COc1ccc(CCN(C)C(=O)c2cc(-c3ccccc3)nc3ccccc23)cc1OC`, -4.79%. To `COc1ccc(Nc2nc(N)nc(CSc3nccn3C)n2)cc1` belongs 4.64%; to `Cc1ccc2c(c1)N(C(=O)CCC(=O)NCCN1CCOCC1)CCO2`, -5.63%. The result for `CC(C)NS(=O)(=O)c1cc(F)ccc1CN1C(=O)c2cccnc2C1=O` reads 10.5%; that for `CCC1(C)Cc2c(sc3nc(SC)nc(N)c23)CO1` (stereo not drawn), -7.82%.

On to `CCn1c(SCC(=O)NCc2ccc3c(c2)OCO3)nnc1-c1ccncc1`, for which the “hERG current change (%, negative = inhibition) at 10uM” value was determined as 13%. To `COc1ccc(NC(=O)CN2CCN(Cc3ccccc3)CC2)cc1` belongs -52.8%; to `COc1ccc(OCCn2c(=N)n(CCO)c3ccccc32)cc1.Cl`, -24.2%; to `CCOC(=O)C1CCCN(C(=O)c2sc3nc(-c4ccc(OC)cc4)cn3c2C)C1` (stereo not drawn), -55.4%.

Take `Cc1cccc(-n2c(-c3ccccc3)c[nH]c2=S)c1C`: the “hERG current change (%, negative = inhibition) at 10uM” value is reported as 14.6%. The result for `O=C(OCCCOC(=O)c1ccc(O)cc1)c1ccc(O)cc1` reads -17.3%; that for `CC(C)n1cc(CN2CCN(CCc3ccccc3)C(CCO)C2)cn1` (stereo not drawn), -53.4%. Turning to `C=CCSc1nnc(NC(=O)c2cccc(S(=O)(=O)N3CCOCC3)c2)s1`, the “hERG current change (%, negative = inhibition) at 10uM” value was found to be -11.1%. To `CN(CCc1nc2ccc(Cl)cc2[nH]1)Cc1nc(CC2CC2)no1` belongs -50.8%; to `CCOc1cccc2sc(N(CCCN(C)C)C(=O)c3ccc(S(=O)(=O)N4CCc5ccccc5C4)cc3)nc12.Cl`, 13.7%; to `COc1ccc2ncc(S(=O)(=O)c3ccccc3)c(N3CCC4(CC3)OCCO4)c2c1`, -63.3%. The result for `O=C(Nc1cc2ccccc2oc1=O)c1ccccc1` reads 22.7%. To `Nc1nc(CN2CCCCCC2)nc(Nc2ccc(F)cc2)n1` belongs -70.8%; to `COc1ccc(C2CC3(CC(C)(C)NC(=S)N3)Oc3cc(O)cc(C)c32)cc1` (stereo not drawn), 14.6%; to `CCOC(=O)Cc1csc(NC(=O)c2ccco2)n1`, 0.229%.
